For assay [1], the target named is Protein kinase C gamma type (Homo sapiens) (UniProt P05129). Conditions: at 1 µM.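 Note: each value is an averaged percent inhibition of the enzyme.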
The target of assay [2] is T1, Protein kinase C iota type (Homo sapiens) (UniProt P41743).
T1 sequence (whole entry): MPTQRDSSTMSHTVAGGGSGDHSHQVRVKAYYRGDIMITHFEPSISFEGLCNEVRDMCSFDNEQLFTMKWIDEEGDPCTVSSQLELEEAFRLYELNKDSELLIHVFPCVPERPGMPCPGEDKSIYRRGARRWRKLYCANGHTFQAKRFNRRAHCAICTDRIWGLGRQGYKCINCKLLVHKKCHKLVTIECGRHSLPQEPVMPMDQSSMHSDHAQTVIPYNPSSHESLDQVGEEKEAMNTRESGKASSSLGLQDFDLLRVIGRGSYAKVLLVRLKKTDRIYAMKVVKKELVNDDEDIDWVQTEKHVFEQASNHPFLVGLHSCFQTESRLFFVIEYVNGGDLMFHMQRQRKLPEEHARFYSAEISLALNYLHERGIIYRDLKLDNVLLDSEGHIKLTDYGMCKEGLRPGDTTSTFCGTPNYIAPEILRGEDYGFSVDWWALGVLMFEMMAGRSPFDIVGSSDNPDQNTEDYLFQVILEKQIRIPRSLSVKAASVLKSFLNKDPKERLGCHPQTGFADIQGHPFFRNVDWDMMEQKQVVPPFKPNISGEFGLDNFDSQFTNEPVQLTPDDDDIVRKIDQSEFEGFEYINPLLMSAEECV
The following applies: at 0.1 µM.

Assay [3] addresses T1, Protein kinase C iota type (Homo sapiens). The following applies: at 1 µM.
Assay [4] addresses Protein kinase C theta type (Homo sapiens) (UniProt Q04759). The following applies: at 0.1 µM.
The target is the same in assay [5]. Conditions: at 1 µM.
Assay [6] concerns the target Protein kinase C beta type (Homo sapiens) (UniProt P05771). The following applies: at 0.1 µM.
For assay [7] the target is unchanged. Conditions: at 1 µM.
Assay [8] deals with T2, Serine/threonine-protein kinase D1 (Homo sapiens) (UniProt Q15139).
T2 sequence (whole entry): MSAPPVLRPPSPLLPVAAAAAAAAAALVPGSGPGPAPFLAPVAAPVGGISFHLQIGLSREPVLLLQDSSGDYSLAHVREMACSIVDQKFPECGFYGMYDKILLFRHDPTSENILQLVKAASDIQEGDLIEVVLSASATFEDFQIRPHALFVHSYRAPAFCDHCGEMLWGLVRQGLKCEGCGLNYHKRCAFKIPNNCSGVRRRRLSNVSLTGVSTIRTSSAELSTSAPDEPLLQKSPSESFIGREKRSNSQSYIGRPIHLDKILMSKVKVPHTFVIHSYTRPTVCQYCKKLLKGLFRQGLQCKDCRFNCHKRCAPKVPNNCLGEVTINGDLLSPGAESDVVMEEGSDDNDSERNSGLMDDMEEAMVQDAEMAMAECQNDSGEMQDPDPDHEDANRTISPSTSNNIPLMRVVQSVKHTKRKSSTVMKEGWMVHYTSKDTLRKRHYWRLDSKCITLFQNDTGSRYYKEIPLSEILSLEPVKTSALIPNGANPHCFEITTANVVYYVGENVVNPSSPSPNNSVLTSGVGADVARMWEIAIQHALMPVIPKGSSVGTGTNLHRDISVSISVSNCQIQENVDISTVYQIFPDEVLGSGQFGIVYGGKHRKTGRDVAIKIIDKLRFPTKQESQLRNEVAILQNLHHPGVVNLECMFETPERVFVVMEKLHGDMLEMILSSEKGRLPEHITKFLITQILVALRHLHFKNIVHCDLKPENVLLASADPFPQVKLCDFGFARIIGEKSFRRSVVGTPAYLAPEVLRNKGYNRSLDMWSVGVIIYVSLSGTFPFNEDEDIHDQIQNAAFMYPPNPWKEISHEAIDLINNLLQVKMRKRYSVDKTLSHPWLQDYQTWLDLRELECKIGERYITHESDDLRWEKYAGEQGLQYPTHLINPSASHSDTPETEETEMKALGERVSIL
The following applies: at 0.1 µM.

Assay [9] has as its target T2, Serine/threonine-protein kinase D1 (Homo sapiens). The following applies: at 1 µM.
Assay [10] deals with T3, Serine/threonine-protein kinase D2 (Homo sapiens) (UniProt Q9BZL6).
T3 sequence (whole entry): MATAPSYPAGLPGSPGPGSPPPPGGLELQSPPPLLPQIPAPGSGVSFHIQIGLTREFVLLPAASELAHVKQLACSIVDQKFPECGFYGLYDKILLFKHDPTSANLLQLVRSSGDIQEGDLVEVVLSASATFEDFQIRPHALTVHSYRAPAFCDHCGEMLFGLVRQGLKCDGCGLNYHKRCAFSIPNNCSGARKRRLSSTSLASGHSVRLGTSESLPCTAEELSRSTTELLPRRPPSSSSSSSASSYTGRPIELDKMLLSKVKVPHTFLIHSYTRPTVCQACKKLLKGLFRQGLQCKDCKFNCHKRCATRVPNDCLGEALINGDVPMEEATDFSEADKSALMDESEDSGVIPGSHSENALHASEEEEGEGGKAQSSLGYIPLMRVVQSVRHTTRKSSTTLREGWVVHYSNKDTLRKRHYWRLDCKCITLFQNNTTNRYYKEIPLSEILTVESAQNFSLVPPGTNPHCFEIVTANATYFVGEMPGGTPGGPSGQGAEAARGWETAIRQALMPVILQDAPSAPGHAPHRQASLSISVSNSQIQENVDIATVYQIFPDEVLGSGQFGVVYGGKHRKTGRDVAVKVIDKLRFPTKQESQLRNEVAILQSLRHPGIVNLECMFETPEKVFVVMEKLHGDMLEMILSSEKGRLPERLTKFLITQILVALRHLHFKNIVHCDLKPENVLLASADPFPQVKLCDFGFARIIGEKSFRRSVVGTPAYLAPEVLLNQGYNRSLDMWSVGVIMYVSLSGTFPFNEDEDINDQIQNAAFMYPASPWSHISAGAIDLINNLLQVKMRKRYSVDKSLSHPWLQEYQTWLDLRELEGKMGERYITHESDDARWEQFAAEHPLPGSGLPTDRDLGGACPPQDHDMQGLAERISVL
Conditions: at 0.1 µM.

Assay [11] deals with T3, Serine/threonine-protein kinase D2 (Homo sapiens). The following applies: at 1 µM.
The target of assay [12] is T4, Serine/threonine-protein kinase D3 (Homo sapiens) (UniProt O94806).
T4 sequence (whole entry): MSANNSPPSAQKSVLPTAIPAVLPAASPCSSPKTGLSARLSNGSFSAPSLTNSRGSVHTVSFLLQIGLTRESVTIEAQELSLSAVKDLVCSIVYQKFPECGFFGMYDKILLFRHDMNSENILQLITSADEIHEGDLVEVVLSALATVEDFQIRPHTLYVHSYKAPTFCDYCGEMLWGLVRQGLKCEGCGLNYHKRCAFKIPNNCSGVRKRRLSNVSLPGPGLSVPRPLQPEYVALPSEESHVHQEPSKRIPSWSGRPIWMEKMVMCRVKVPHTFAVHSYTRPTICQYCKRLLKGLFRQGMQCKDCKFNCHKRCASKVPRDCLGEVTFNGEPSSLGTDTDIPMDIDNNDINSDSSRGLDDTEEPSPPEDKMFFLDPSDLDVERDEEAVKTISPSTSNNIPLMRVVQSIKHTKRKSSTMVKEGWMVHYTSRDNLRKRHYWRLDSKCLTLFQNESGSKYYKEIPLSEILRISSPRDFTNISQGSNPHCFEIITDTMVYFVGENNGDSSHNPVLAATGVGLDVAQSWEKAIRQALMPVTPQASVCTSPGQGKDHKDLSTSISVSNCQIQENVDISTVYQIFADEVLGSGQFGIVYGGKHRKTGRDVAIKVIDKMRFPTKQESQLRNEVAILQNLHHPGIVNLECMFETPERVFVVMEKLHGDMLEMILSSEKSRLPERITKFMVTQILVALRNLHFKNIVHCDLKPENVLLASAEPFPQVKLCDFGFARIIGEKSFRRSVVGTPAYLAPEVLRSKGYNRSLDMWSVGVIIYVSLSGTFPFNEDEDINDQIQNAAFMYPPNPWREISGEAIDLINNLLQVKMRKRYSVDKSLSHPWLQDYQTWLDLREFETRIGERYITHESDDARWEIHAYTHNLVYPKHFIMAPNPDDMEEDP
The following applies: at 0.1 µM.

For assay [13], the target named is T4, Serine/threonine-protein kinase D3 (Homo sapiens). Conditions: at 1 µM.
Assay [14] concerns the target T5, cGMP-dependent protein kinase 1 (Homo sapiens) (UniProt Q13976).
T5 sequence (whole entry): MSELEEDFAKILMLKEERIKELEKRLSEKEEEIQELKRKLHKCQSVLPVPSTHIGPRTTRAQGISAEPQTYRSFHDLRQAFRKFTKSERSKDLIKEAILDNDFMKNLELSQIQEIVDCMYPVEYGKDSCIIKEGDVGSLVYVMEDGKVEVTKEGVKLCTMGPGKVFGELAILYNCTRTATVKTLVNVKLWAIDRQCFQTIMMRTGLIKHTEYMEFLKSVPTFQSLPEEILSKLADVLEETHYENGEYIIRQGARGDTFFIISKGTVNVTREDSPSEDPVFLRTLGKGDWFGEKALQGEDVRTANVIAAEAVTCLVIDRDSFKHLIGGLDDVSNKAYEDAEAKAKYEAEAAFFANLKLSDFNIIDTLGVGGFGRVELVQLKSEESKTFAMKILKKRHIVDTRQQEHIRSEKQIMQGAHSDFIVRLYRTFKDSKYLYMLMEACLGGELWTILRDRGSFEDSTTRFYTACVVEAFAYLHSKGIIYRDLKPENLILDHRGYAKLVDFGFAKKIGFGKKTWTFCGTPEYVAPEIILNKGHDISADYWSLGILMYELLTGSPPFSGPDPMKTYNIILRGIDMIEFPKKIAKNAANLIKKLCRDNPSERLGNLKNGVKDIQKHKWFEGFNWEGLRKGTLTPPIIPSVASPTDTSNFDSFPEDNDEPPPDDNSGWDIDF
Conditions: at 0.1 µM.

Assay [15] concerns the target T5, cGMP-dependent protein kinase 1 (Homo sapiens). Conditions: at 1 µM.
In assay [16] the target is T6, cGMP-dependent protein kinase 2 (Homo sapiens) (UniProt Q13237).
T6 sequence (whole entry): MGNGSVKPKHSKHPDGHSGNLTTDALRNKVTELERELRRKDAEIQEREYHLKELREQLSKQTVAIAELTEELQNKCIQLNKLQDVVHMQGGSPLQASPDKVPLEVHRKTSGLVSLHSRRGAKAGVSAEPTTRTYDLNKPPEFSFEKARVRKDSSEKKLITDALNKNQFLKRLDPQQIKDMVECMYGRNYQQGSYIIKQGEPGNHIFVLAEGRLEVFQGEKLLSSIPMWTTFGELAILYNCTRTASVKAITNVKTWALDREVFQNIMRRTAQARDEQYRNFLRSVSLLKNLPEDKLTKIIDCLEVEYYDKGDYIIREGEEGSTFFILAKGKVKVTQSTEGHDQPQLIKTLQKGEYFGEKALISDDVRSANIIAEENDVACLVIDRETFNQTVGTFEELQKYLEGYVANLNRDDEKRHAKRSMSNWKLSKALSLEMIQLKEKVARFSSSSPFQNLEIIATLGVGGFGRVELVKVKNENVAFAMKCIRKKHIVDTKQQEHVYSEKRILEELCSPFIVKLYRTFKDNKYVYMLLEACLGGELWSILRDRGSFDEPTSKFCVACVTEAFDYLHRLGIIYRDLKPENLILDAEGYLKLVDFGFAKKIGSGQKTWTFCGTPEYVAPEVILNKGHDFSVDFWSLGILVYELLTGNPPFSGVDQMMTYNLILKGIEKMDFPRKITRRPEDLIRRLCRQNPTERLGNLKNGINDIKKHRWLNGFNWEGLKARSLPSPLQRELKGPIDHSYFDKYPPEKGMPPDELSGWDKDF
Conditions: at 0.1 µM.

Assay [17] concerns the target T6, cGMP-dependent protein kinase 2 (Homo sapiens). Conditions: at 1 µM.
Assay [18] concerns the target T7, cAMP-dependent protein kinase catalytic subunit PRKX (Homo sapiens) (UniProt P51817).
T7 sequence (whole entry): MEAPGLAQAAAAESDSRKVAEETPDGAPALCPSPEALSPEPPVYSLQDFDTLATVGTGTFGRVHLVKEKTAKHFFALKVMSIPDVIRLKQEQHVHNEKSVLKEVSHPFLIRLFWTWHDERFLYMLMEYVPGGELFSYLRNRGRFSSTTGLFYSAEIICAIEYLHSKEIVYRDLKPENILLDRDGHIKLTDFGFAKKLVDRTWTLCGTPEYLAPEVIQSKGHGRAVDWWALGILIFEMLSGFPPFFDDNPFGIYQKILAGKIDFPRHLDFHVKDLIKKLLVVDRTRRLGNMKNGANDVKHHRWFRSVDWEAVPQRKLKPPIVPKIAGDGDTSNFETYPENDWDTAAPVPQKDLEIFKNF
The following applies: at 0.1 µM.

For assay [19], the target named is T7, cAMP-dependent protein kinase catalytic subunit PRKX (Homo sapiens). The following applies: at 1 µM.
In assay [20] the target is Rho-associated protein kinase 1 (Homo sapiens) (UniProt Q13464). The following applies: at 0.1 µM.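 Note: values are mean percent inhibition of ROCK1.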
Sequence of Rho-associated protein kinase 1 (Homo sapiens) (Q13464 2-1354 limits assumed): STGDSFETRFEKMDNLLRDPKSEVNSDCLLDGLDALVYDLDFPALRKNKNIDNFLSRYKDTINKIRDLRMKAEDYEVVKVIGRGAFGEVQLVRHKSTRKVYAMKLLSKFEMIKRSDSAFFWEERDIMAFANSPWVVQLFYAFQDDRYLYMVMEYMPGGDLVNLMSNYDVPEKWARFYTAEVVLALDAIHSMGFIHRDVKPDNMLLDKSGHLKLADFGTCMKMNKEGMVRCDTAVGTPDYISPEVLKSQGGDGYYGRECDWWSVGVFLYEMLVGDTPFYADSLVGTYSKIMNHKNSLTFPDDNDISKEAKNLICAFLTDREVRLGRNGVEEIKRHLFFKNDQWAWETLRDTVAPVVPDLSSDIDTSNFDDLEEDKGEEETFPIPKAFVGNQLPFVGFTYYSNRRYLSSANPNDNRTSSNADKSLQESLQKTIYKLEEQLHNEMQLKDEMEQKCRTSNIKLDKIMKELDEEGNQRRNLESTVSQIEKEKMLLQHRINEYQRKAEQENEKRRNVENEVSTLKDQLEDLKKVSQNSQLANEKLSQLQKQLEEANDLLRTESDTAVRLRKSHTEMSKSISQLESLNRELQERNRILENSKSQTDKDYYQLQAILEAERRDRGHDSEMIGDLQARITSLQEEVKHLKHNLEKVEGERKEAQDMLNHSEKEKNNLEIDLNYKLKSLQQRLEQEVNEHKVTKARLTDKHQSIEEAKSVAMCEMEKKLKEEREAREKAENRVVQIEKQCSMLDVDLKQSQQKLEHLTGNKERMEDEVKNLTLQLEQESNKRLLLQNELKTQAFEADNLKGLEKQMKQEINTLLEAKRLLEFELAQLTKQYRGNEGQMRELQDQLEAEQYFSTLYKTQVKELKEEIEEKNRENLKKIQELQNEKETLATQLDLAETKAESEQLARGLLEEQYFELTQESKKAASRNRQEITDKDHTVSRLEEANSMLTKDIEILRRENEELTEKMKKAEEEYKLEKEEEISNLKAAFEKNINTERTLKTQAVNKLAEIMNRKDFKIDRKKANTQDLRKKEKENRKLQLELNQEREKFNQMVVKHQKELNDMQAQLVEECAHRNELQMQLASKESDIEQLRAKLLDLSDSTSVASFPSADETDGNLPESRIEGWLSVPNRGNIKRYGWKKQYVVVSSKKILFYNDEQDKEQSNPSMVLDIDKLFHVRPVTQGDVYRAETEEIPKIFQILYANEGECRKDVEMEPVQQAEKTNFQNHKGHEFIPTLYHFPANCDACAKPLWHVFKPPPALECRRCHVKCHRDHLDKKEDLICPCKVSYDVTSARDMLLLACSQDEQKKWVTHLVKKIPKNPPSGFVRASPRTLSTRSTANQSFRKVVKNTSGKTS

The term inhibition denotes the share of the control response that was lost under treatment. Higher therefore signals strong suppression.

Sequence of Protein kinase C theta type (Homo sapiens) (Q04759 whole entry, looked up): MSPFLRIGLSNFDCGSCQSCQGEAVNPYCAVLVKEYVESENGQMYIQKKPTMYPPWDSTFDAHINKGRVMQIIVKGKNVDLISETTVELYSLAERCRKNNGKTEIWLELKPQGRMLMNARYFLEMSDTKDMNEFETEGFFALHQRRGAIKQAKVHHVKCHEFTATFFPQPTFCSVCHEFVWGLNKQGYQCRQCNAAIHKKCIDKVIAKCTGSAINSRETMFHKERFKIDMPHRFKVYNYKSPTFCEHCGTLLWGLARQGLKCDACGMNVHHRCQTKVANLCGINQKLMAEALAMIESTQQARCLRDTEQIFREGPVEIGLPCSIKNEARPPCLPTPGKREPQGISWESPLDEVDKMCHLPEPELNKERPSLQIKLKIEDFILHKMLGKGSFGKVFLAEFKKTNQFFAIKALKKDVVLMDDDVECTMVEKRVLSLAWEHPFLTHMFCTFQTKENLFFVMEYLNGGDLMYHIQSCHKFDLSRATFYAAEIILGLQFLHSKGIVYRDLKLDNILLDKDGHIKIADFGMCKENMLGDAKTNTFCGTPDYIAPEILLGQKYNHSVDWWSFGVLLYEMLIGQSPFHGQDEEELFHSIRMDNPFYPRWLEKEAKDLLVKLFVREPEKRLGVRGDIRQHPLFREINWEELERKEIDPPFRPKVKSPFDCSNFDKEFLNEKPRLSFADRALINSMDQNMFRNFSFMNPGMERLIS
Sequence of Protein kinase C beta type (Homo sapiens) (P05771 2-671 limits assumed): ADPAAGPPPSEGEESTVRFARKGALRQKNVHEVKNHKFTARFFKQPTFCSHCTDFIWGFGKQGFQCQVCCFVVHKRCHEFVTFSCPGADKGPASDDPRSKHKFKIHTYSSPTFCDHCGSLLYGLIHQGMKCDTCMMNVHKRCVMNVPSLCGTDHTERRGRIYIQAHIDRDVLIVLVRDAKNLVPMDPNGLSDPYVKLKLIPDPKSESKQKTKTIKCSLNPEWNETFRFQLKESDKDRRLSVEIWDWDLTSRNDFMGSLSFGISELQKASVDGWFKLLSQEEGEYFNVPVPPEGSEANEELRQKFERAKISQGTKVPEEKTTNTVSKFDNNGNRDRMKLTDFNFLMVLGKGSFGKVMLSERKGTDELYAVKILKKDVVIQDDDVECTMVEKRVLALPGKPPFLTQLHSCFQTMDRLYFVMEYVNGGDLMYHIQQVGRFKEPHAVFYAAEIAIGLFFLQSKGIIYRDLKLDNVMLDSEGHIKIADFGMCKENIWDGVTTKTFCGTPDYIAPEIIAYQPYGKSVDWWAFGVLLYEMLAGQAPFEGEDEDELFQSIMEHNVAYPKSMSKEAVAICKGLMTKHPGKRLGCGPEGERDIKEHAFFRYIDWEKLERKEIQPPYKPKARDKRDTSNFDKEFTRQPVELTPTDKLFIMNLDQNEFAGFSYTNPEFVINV

For `c1ccc(Oc2ccc(Nc3ncc(-c4ccccc4)o3)cc2)cc1`, the inhibition in [1] worked out at 3.46%; in assay [2], 1.87%; in assay [3] it was 0.57%; in assay [4] it was 1.08%; in assay [5], 0.33%; in assay [6] it was 0.45%. The inhibition in assay [7] came to 1.67%; in assay [8], 2.12%; in assay [9] it was 4.49%; in [10], 1.43%; in assay [11], 3.8%; in [12], 2.14%. The inhibition was found to be 3.61% in assay [13]; 2.21% in assay [14]; 3.15% in assay [15]; 1.21% in assay [16]; 3.1% in [17]; 2.99% in [18]. Further, the inhibition in [19] amounted to 6.18%; in assay [20], 3.48%.
For the molecule `CCN(CC)Cc1ccc(Nc2nccc(-c3cnn4ncccc34)n2)cc1`, the inhibition in assay [1] is 7.9%; in assay [2] it was 1.27%; in [3], 2.03%; in assay [4] it was 2.37%; in assay [5], 4.84%; in [6] it was 1%. The inhibition in [7] turned out to be 6.38%; in assay [8] it was 36.3%; in [9] it was 65.6%; in [10], 28.1%; in assay [11] it was 64.4%; in assay [12] it was 30.2%. For the same molecule, the inhibition in [13] was found to be 62.6%; in [14], 3.48%; in assay [15] it was 14.9%; in [16], 3.29%; in assay [17], 13.7%; in assay [18] it was 2.55%. In addition, the results for the inhibition in assay [19] and in assay [20] were 4.27% and 2.36%, respectively.

The values are drawn from ChEMBL document CHEMBL1961873, “Compounds: GSK PKIS; Assays: Nanosyn kinase panel” (2012).
